# High-throughput results (PubChem)
# TexasRed fluor: alters Texas Red total fluorescence, flagging assay interference; actives 0.29% (n = 280,000); Potency, µM (series often up to 106 µM), for the others: at the top dose fluorescence change, negative = quenching; AID 1479; TRb/SRC2 Texas Red total fluorescence interference; active means well fitted curve in either direction with a large enough effect; inconclusive means small, poorly fitted or top-dose-only effect; further: potency means the concentration at half of the fitted maximal effect; on the % scale 0 is the no-effect control and ±100 the full control effect
#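 Flags fluorescent or light-absorbing compounds by total fluorescence, S + 2P, at 555 nm excitation and 632 nm emission. Mixture: 20 nM Texas Red SRC2 peptide, 0.6 uM human TRb LBD, 1 uM T3, 5% DMSO; compound exposure 5 h at ambient temperature.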
# HTT aggregate: inhibitors of mutant huntingtin aggregate formation in PC12 cells | actives 1.1% (n = 220,000) | AID 1688 | Potency, µM (series often up to 46.1 µM), without a hit: at the top dose activity change, negative = inhibition, actives largely listed as inhibitors | PC12 HttQ103-GFP aggregates, Acumen cytometry, 40 h; further: potency means the concentration at half of the fitted maximal effect; on the % scale 0 is the no-effect control and ±100 the full control effect; nearly all actives have a fitted effect of over 60% in size
#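 Huntingtin Q103 exon 1–GFP aggregates in induced PC12 cells (100 nM tebufenozide) were quantified by cytometry from lysates, with compounds dosed in titration.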
# TRb SRC2 PPI: TRbeta-SRC2 interaction inhibition. actives 0.065% (n = 280,000). TRbeta-SRC2 peptide binding, fluorescence polarization; receptor liganded with 1 µM T3. AID 1469. Potency, µM (highest dose often 106 µM), inactives show at the top dose activity change, negative = inhibition, usual class: inhibitors;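 further: potency means the concentration at half of the fitted maximal effect; plate controls were bound peptide for no effect and peptide without receptor for full effect; nearly all actives have a fitted effect of over 50% in size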
#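 Each compound concentration gave % activity, normalized to unbound and bound Texas Red SRC2 controls, from polarization read after 5 hr ambient incubation with T3-loaded human TRb LBD.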
# Coupling enz: counter-screen for Giardia aldolase inhibitors: coupling enzyme system; activity change, negative = inhibition, % at 58.2 µM, hits read low; actives 0.67% (n = 290,000); coupling enzyme system counterscreen, AmpLite Red fluorescence; in the data active means activity change below about -30%; further: on the % scale 0 is the no-effect control and ±100 the full control effect
#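 Activity here indicates interference with the coupling reaction, not aldolase inhibition. Compounds at 57.5 uM final met coupling enzymes for 10 min at RT; substrate and AmpLite Red detection followed, with a 525/598 nm fluorescence read after 20 min.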
# JMJD2E inh: JMJD2E (human) inhibition; AID 2147; B2RXH2; Potency, µM (highest dose often 57.1 µM), without a hit: at the highest dose activity change, negative = inhibition, hits mostly inhibitors; JMJD2E catalytic domain, FDH-coupled NADH fluorescence (FDH is formaldehyde dehydrogenase); actives 1.6% (n = 230,000); active means well fitted inhibition curve with a large enough effect, not every such curve was filed as active; inconclusive means small, poorly fitted or top-dose-only effect, or another doubt; inactive means no such curve, though single readings can be large or run the other way;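 further: potency means the concentration at half of the fitted maximal effect; 0% = wells with enzyme and -100% = buffer wells without enzyme; nearly all actives have a fitted effect of over 50% in size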
# Target sequence (B2RXH2 1-337 limits assumed): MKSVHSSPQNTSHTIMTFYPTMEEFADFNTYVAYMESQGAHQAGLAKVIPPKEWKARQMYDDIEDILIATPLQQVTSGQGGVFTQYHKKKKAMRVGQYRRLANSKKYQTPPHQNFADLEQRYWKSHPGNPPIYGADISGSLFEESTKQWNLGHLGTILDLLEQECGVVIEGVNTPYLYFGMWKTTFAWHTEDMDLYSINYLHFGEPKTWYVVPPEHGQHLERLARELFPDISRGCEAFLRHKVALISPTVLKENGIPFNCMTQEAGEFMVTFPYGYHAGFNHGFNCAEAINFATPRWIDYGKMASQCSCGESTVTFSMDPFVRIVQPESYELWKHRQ
# HTT ATP protect: cytoprotection in Huntington HTT-Q103 PC12 cell model. PC12 HTT-Q103 induced, cytoprotection, ATP luminescence, 40 h. Potency, µM (series often up to 56.4 µM), inactives show cytoprotection (ATP increase), actives largely listed as activators. actives 0.14% (n = 230,000); further: potency means the concentration at half of the fitted maximal effect; % of control where 0% means no effect; nearly all actives have a fitted effect of over 45% in size
#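 ATP quantification (ATPlite) reports survival of PC12 cells in which tebufenozide, 100 nM final, switches on Htt exon 1 with 103 glutamines linked to GFP; compounds are titrated.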
# Active calls of the source: *; ? = inconclusive; · = no result shown; ! = not confirmed by another sample; [ ] = dose if it differs, or a comment. Sampled rows, rich in hits. Any-hit rate of the full collection: about 2%. Unless noted, the call rests on the fitted dose curve; in most records, active means well fitted curve in the direction sought with a large enough effect; inconclusive means small, poorly fitted or top-dose-only effect, or another doubt; inactive means no such curve, though single readings can be large; an effect the other way counts as inactive or inconclusive.
SMILES,TexasRed fluor,HTT aggregate,TRb SRC2 PPI,Coupling enz,JMJD2E inh,HTT ATP protect
C=C[C@@H](C)[C@](C)(O)c1ccccc1,-3%,·,4%,2,15%,?
Fc1ccc(-n2ncc3c(Nc4ccc(Oc5ccc(Cl)cc5)cc4)ncnc32)cc1,0%,·,8%,·,·,·
O=C1C(NS(=O)(=O)c2ccc(Cl)cc2)=C(N2CCCCC2)C(=O)c2ccccc21,7%,?,1%,-34*,4%,19%[10 µM]
C=CCN1C(=O)N/C(=C/c2ccc(C)o2)C1=O,16%,?,-27%,-39*,18µM*,-15%[10 µM]
CC(C)NC(=O)C1CCN(c2nc3ccccc3nc2C(F)(F)F)CC1,-3%,·,3%,·,·,·
O=C(CCN1CCC(c2ccccc2)C1)c1ccc2c(c1)OCCO2 (centres undefined),1%,?,2%,1,18µM*,-86%
CC(C)(C)c1cc(C(C)(C)C)c(O)c(C(C)(C)C)c1,3%[201 µM],·,3%[201 µM],·,·,·
CC(C)N(Cc1ccccc1)C(=O)c1nc(-c2ccc(Cl)cc2)n2c1CCCCC2,14µM*[quencher],·,-12%,·,·,·
CCSc1nnc(NC(=O)CSc2nc3c(c(=O)n2CC)SC(C)C3)s1 (centres undefined),·,13µM*,·,5,-9%,-24%
CCCCC(=O)Nc1cc(C)c(O)c(-c2nc3ncccc3o2)c1,6%,·,6%,·,·,·
C=C(C)C(=O)OCCCCCCCCCCCCCCCC,-2%[201 µM],·,-3%[201 µM],·,·,·
Cc1nc(Nc2ccccc2)c2nc(-c3ccccc3)n(CCCN3CCCCC3C)c2n1 (centres undefined),-2%,·,1%,1,-9%,-44%
CCCCCCCCCC(C)=O,-4%[201 µM],·,7%[201 µM],·,·,·
CCC(O)(CC)C(=O)N/N=C/c1cc(Br)cc(Br)c1O,-1%,-19%[9.22 µM],1%,0,?,13%[10 µM]
CC(=O)OC1=C(C#N)Cn2ccc3cccc1c32,-7%,2%,0%,-41*,?,-16%
CCN1CCN(C(=O)c2ccc3c(c2)N(Cc2ccc(C)cc2)CCS3)CC1,·,·,·,2,·,·
O=C(O)c1cccc(NC(=O)c2cccc(S(=O)(=O)Nc3cccc(F)c3)c2)c1,0.32µM*[quencher],·,?,·,·,·
COc1ccc(C2=CC(=O)C=CC2=O)cc1,-2%,-9%[9.22 µM],0%,-36*,14µM*,-12%[10 µM]
O=C(c1ccc(Cl)cc1)c1ccc(Cl)cc1,-1%[201 µM],·,0%[201 µM],·,·,·
CCc1ccc(NC2=NC(C(=O)c3ccccc3)CC(=O)N2)cc1 (centres undefined),-3%,-4%,-24%,8,-2%,15%[10 µM]
Cc1cc(=O)[nH]c2ccc(Cl)cc12,1%,9%,-18%,2,-3%,-1%
Cc1ccc(CNC(=O)c2ccc(N3CCCC3=O)cc2)cc1,-2%,21%,-8%,1,2%,10%
CCCCC(=O)O[C@]1(C(=O)CO)CCC2C3CCC4=CC(=O)CCC4(C)C3C(O)CC21C (some centres undefined),·,5%,·,·,·,-7%
Cc1ccc(C=Nc2ccc(N(C)C)cc2)o1,18%,-19%,?,-22,13µM*,-39%
O=C(NC(=S)Nc1ccccc1N1CCCC1)c1ccco1,-6%,3%[9.22 µM],-3%,-38*,-25%,18%[10 µM]
SMILES,TexasRed fluor,HTT aggregate,TRb SRC2 PPI,Coupling enz,JMJD2E inh,HTT ATP protect
N#C/C(=C\c1ccc(O)c(O)c1)C(=O)NCCCc1ccccc1,-3%,-26%,-1%,6,3.2µM*,-7%
Cc1ccccc1C(=O)Nc1ccc(-c2nc3ccc(C(=O)c4ccccc4)cc3[nH]2)cc1,-2%,11µM*,-11%,-1,?,-68%
N[C@H](Cc1ccc(F)cc1)C(=O)O,·,·,·,·,·,17%[1.9 µM]
Cc1nn(C)c(Oc2ccccc2)c1/C=N/OCc1ccc(C(=O)OC(C)(C)C)cc1,-1%[201 µM],·,-5%[201 µM],·,·,·
CCc1ccc(-n2c(-c3ccccc3)c(C)n3c4c(=O)n(C)c(=O)n(C)c4nc23)cc1,56µM*[quencher],·,-17%,·,·,·
Clc1nssc1=Nc1ccc(Br)cc1,-2%,?,-7%,2,11µM*,-101%
CCC1C/C(=C\c2cccnc2)C(=O)/C(=C/c2cccnc2)C1 (centres undefined),0%,22µM*,-11%,-1,0%,-37%[10 µM]
Cc1ccc(NC(=S)/C(=C(\[O-])c2ccc(C)c([N+](=O)[O-])c2)[n+]2ccccc2)cc1C,-1%,-23%,8%,2,-2%,-14%
CCN(CC)C(=O)CSc1nc2ccccc2c(=O)n1-c1cccc(OC)c1,-1%,1%,-9%,6,2%,1%
CCOC(=O)c1nn(-c2ccccc2C)c(=O)c2c(N)scc12,-1%,4%,-3%,-55*,?,-31%
Cc1ccccc1C(=O)N1CCN(C(c2ccccc2)c2ccccc2)CC1,1%,-27%[9.22 µM],-1%,2,-1%,12%[10 µM]
NS(=O)(=O)c1ccc(NC(=S)N2CCN(c3ccc(Cl)c(Cl)c3)CC2)cc1,0%,-24%,1%,-2,0%,·
NC(=O)c1sc2nc3c(c(-c4cccs4)c2c1N)CCCC3,-3%,·,1%,-2,-18%,16µM*
CC1CN(C(=O)CCC(=O)NCc2cccc(Cl)c2)c2ccccc2S1 (centres undefined),28µM*[quencher],·,-13%,·,·,·
O=C1CCC(=O)N(O)CCCCCNC(=O)CCC(=O)N(O)CCCCNC(=O)CCC(=O)N(O)CCCCCN1,0%,4%[9.22 µM],-8%,5,4.5µM*,6%[10 µM]
O=C(N/N=C/c1cc(Cl)cc([N+](=O)[O-])c1O)c1ccccc1NS(=O)(=O)c1cccs1,-5%,-7%[9.22 µM],-1%,12,6.3µM*,17%[10 µM]
CCCOc1cccc(-c2cc(C(=O)NN)c3ccccc3n2)c1,-3%,?,-1%,-4,11µM*,·
CCN(CC)CCCOC(=O)C1(c2ccccc2)CCCC1,-1%,21%,7%,-10,-4%,6%
Oc1ccc2ccccc2c1N=Nc1ccccc1,112µM*[fluorescent],·,100µM*,·,·,·
C[N+]12CCCCC1C(COC(=O)c1ccc3c(c1)OCO3)CCC2 (centres undefined),-3%,-8%,6%,4,22µM*,0%
